Screens deposited in PubChem by National Center for Advancing Translational Sciences (NCATS).
An excerpt weighted towards active compounds, which were near 7.3% of everything screened.
NPC1 prom act: activators of NPC1 promoter; Potency, µM (titrated, usually from 9.22 µM), for the others: at the top dose activation, most hits filed as activators; Huh7 NPC1 promoter luciferase reporter, 24 h; 320,000 tested, 2.4% active; note: % of control where 0% means no effect; nearly all actives have a fitted effect of over 60% in size
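Huh7 reporter cells (NPC1 promoter driving luciferase) are dosed with compound for 24 h at 37 °C, 5% CO2; luciferase detection reagent is then added and luminescence measured after 10 min at ambient temperature.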
Rab9 prom act: activates the Rab9 promoter; AID 485297; 320,000 tested, 2.8% active; Potency, µM (titrated, usually from 9.22 µM), for the others: at the top dose activation, negative = inhibition, hits mostly activators; Huh7 Rab9 promoter-luciferase reporter, luminescence, 24 h; note: % of control where 0% means no effect; nearly all actives have a fitted effect of over 60% in size
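Stable Rab9-luc Huh7, 1500 cells/well, 2 h settle; cmpd in DMSO, 24 h, 37 °C/5% CO2; luciferase reagent 10 min RT; luminescence.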
SMN2 splice enh: increases expression of the SMN2 splice variant | HEK293 SMN2-luciferase splicing reporter, luminescence, 30-36 h | 210,000 tested, 2.8% active | AID 1458 | Potency, µM (series often up to 46.1 µM), for inactives: at the top dose activity change, positive = activation, most hits filed as activators; note: % of control where 0% means no effect; nearly all actives have a fitted effect of over 55% in size
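HEK293 cells carry an SMN2 minigene-luciferase reporter in which exon 7 inclusion puts luciferase in frame. Cells were seeded at 2000 cells/well, attached for 10-12 hours, then exposed to compounds for 30-36 hours at 37C before ONE-Glo luminescence.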
KinaseGlo FLuc: Kinase-Glo luciferase inhibition (counter-screen); Q27757; Potency, µM (top dose mostly 38.3 µM), for inactives: at the highest dose activity change, negative = inhibition, actives largely listed as inhibitors; 200,000 tested, 0.28% active; Kinase-Glo luciferase, ATP luminescence, 8 min; note: % is set by controls: 0 for no effect and ±100 for the full control effect; nearly all actives have a fitted effect of over 60% in size
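Recombinant Kinase-Glo luciferase, 10 uM ATP (linear range), luciferin; imidazole pH 7.2 / KCl / MgCl2 / Tween / BSA buffer; 8 min RT; luminescence.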
ELG1 genotoxic: induces genotoxicity in HEK293T cells with luciferase-tagged ELG1; Potency, µM (titrated, usually from 46 µM), inactives show at the top dose activity change, positive = activation, most hits filed as activators; 330,000 tested, 1.3% active; HEK293T ELG1-luciferase reporter, luminescence, 16 h; AID 504466; note: % of control where 0% means no effect; nearly all actives have a fitted effect of over 60% in size
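HEK293T cells expressing luciferase-tagged ELG1 were treated with compound or DMSO for 16 hr at 37°C. Luciferase activity was then read after 30 min with ONE-Glo at room temperature; rising signal flags genetic stress.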
FLuc counter: counter-screen for miR-21 project: firefly luciferase inhibitors or activators | AID 588342 | 360,000 tested, 6.9% active | P08659 | Potency, µM (top dose mostly 57.5 µM), without a hit: at the highest dose activity change, negative = inhibition, usual class: inhibitors | purified FLuc, Km substrates, luminescence inhibition;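 note: plate controls were vehicle for no effect and reference inhibitor for full effect; nearly all actives have a fitted effect of over 55% in size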
Target sequence (P08659 whole entry, looked up): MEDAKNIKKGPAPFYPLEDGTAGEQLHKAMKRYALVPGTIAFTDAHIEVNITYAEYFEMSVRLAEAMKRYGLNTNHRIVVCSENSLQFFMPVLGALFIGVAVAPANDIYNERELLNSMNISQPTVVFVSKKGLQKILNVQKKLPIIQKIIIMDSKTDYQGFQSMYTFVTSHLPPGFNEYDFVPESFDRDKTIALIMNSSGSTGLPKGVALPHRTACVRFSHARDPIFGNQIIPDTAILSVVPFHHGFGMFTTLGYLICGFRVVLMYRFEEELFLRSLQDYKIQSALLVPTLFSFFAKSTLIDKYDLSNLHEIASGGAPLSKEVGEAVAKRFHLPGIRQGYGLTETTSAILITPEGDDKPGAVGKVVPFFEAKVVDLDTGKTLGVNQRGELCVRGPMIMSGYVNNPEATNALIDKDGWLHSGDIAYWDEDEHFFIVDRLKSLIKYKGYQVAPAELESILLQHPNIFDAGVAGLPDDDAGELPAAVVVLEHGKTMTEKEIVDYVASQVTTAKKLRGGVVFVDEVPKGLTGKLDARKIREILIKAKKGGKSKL
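Biochemical qHTS of compounds, final roughly 60 µM downward over six points, against 10 nM purified firefly luciferase using Km concentrations of substrates (10 uM D-luciferin, 10 uM ATP) in Tris acetate pH 7.5 buffer; luminescence output.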
Numbers without * were called inactive; ? = inconclusive; . = not tested or not shown. Calls come from the whole dose curve; as a rule, active = well fitted curve in the direction sought with a large enough effect; inconclusive = small, poorly fitted or top-dose-only effect, or another doubt; inactive = no such curve, though single readings can be large; an effect the other way counts as inactive or inconclusive. Potency is the fitted concentration of half-maximal effect.

SMILES	NPC1 prom act	Rab9 prom act	SMN2 splice enh	KinaseGlo FLuc	ELG1 genotoxic	FLuc counter
O=C(OCc1cc(=O)n2ccsc2n1)c1ccc(O)cc1O	?	23.0%	.	.	?	?
COc1ccc(C)c2sc(NC(=O)C3=COCCO3)nc12	13.7%	15.1%	?	-1.7%	16.4µM*	5.36µM*
O=C(CS(=O)(=O)c1ccc(F)cc1)Nc1nnc(-c2cccs2)o1	1.0%	0.7%	.	.	-5.5%	2.5%
O=C(Nc1ccc(C(F)(F)F)cc1)c1ccccc1	2.82µM*	2.51µM*	.	.	17.9%	?
NC(=O)C1CCN(c2nc(-c3ccccc3F)cs2)CC1	0.794µM*	0.316µM*	.	.	?	?
CC(C)(C)NC(=O)Nc1ccccc1C(N)=O	-0.6%	-0.6%	-5.5%	-1.7%	-2.1%	1.1%
Cc1ccccc1OCC(=O)Nc1cccc(C(=O)O)c1	?	?	1.58µM*	-0.2%	-15.1%	0.0953µM*
Cc1cc(NC(=O)Nc2ccc(C)c(C)c2)no1	21.4%	?	.	6.9%	?	13.5µM*
COc1cc(/C=C/c2nc(-c3ccccc3O)n[nH]2)cc(OC)c1OC	13.1%	3.0%	?	-3.1%	-0.6%	?
COC(=O)CSc1nc2ccc(C)cc2[nH]1	-0.9%	0.3%	-1.6%	4.1%	1.2%	?
O=C(Nc1ccc(N2CCOCC2)cc1)c1ccc2ncsc2c1	.	.	.	.	19.0%	.
CCN(CC)S(=O)(=O)c1ccc(C(=O)NNC2=NS(=O)(=O)c3ccccc32)cc1	-1.2%	-3.5%	.	.	2.0%	-12.9%
Nn1cnnc1N/N=C\c1ccc(-c2ccccc2[N+](=O)[O-])o1	10.6%	11.5%	1.0%	-0.8%	1.1%	?
O=C(NCc1cn2ccccc2n1)c1ccc2c(c1)OCO2	-3.0%	2.0%	-6.6%	4.8%	1.4%	-0.9%
Cc1ccc(O)c(NC(=S)NC(=O)C(C)C)c1	11.7%	11.2%	.	.	13.6%	-20.5%
O=C(O)c1ccc(Cl)cc1NC(=O)C1CCCO1 (stereo unspecified)	.	.	-6.9%	4.5%	.	2.2%
O=C(NCC1CCCO1)c1ccc(CNS(=O)(=O)c2cccc(Cl)c2)cc1 (stereo unspecified)	2.2%	-0.7%	-10.4%	-0.6%	-0.3%	-3.7%
O=[N+]([O-])C(=C1NCCN1)C(Cl)=C(Cl)Cl	7.8%	-5.0%	.	0.9%	-0.4%	-1.6%
CCN(CC)c1ccc2cc(-c3nc(-c4cccs4)no3)c(=O)oc2c1	.	.	.	.	.	3.79µM*
Cn1c(C(=O)NCc2cccnc2)cc2sc(Cl)cc21	-7.1%	3.8%	-45.1%	-1.6%	-0.3%	?
Cc1ccc(NC(=S)c2ccc3ccccc3n2)c(C)c1	1.12µM*	1.58µM*	.	.	?	10.7µM*
COc1cccc(C2CC(=O)Nc3cc(OC)c(OC)c(OC)c32)c1OC(C)C (stereo unspecified)	.	.	17.8µM*	.	.	-0.4%
CCn1c(=O)cc(SCC(=O)NCc2cccc(Cl)c2)c2ccccc21	.	.	1.5%	.	.	-14.7%
CN(C)c1nc(N)nc(-c2nc3ccccc3s2)n1	7.8%	?	8.91µM*	-6.9%	3.26µM*	?
O=C(Nc1ccc(C(=O)O)cc1)Nc1ccc([N+](=O)[O-])cc1	0.7%	0.1%	.	.	0.4%	-13.5%
SMILES	NPC1 prom act	Rab9 prom act	SMN2 splice enh	KinaseGlo FLuc	ELG1 genotoxic	FLuc counter
COc1ccc(-n2nc(C(=O)O)c3ccccc3c2=O)cc1	-3.4%	-10.8%	4.6%	-3.5%	-2.6%	-4.1%
CCOc1cccc(C(=O)NC(=S)Nc2ccccc2)c1	?	?	11.2µM*	1.4%	?	6.75µM*
O=C(OCC(=O)N1CCc2ccccc2C1)c1ccc(OC(F)F)cc1	1.7%	-4.4%	.	.	0.5%	-1.5%
O=C(c1ccccc1)c1coc2ccc(O)c(Cl)c12	13.2%	13.5%	12.1%	-11.2%	?	?
COc1ccc2nc(-c3cccc(N)c3)[nH]c2c1	1.58µM*	2.51µM*	.	12.6µM*	?	2.39µM*
O=C(CNC(=O)c1ccco1)OCc1ccc(C(=O)c2ccccc2)cc1	-1.0%	-5.6%	0.3%	1.3%	-2.4%	-7.0%
COc1ccc(OC)c(-c2csc(NC(=O)CSc3ccc(Br)cc3)n2)c1	-0.5%	-3.3%	-13.3%	1.8%	-2.5%	-2.0%
Cc1ccc(Nc2nc(Cl)c(C=O)s2)cc1Cl	-7.1%	-0.3%	4.5%	-10.1%	-2.3%	21.3µM*
Clc1ccc(-c2nnc(N3CCCC3)nn2)cc1	?	0.316µM*	6.31µM*	-10.2%	?	1.2µM*
COc1ccc(C(=O)Nc2ccc(C)cn2)c(OC)c1	?	0.355µM*	.	?	0.092µM*	0.19µM*
Cc1cc(N/N=C/c2cccc([N+](=O)[O-])c2)nc(-n2nc(C)cc2C)n1	-0.4%	-13.1%	.	.	6.1%	-1.9%
CN(C)c1ccc(/C=C(/NC(=O)c2ccccc2)C(=O)NCCCn2ccnc2)cc1	-2.9%	-0.8%	.	.	0.6%	4.78µM*
CCN(CC)S(=O)(=O)c1cccc(NC(=O)c2cccc(S(=O)(=O)N3CCCC3)c2)c1	0.5%	1.4%	.	.	-4.8%	.
CCOC(=O)N1CCN(C(=O)CCSc2ccccc2)CC1	?	2.82µM*	?	-4.7%	9.2µM*	16.9µM*
COc1cc(/C=N/NC(=S)NCCc2ccccc2)cc(OC)c1OC	-1.1%	-3.3%	.	.	4.4%	26.9µM*
O=C(CS(=O)(=O)Cc1ccccc1)Nc1nnc(C(F)(F)F)s1	-5.6%	-2.9%	.	.	2.1%	-0.4%
CCOc1cc(N2CCOCC2)c(OCC)cc1NC(=O)c1ccc(F)c(S(=O)(=O)N2CCOCC2)c1	-0.1%	3.3%	.	.	1.6%	-0.9%
COc1ccc(C(=O)Nc2nc(CC(=O)NCCc3ccccc3OC)cs2)cc1	-5.9%	5.3%	.	.	-6.5%	2.69µM*
C/C(=N\Nc1cc(C)nc(-c2ccccc2O)n1)c1ccccc1O	-0.1%	-1.7%	.	.	-13.9%	15.1µM*
CCCCNC(=O)C1CCN(S(=O)(=O)c2cc(Br)cc3c2N(C(=O)CC)CC3)CC1	.	.	-1.6%	.	.	-3.1%
Cc1cc(C(=O)Nc2cccc(/C=C/C(=O)O)c2)c(C)o1	1.7%	4.6%	8.5%	-12.8%	0.5%	13.5µM*
COc1nc(C)ccc1-c1noc(-c2ccncc2)n1	?	?	14.1µM*	-1.9%	?	13.5µM*
Oc1ccc(N=C/C=C/c2cccc(Br)c2)cc1-c1nc2ccccc2s1	?	?	75.5%	-0.7%	?	6.01µM*
S=C(Nc1cccnc1)N1CCc2ccccc21	15.8%	4.8%	.	.	0.8%	-4.5%
Cc1ccc2nc(NC(=O)CCNS(=O)(=O)c3cccs3)sc2c1	16.8%	22.0%	-0.8%	2.0%	-3.6%	12µM*
Cc1cc(OCc2cn3cccnc3n2)ccc1Cl	?	2.82µM*	11.2µM*	-7.0%	8.2µM*	21.3µM*
O=C(OCc1csc(-c2ccccc2)n1)c1cccs1	?	?	13.9%	?	?	0.536µM*
